Source: PubChem (National Center for Advancing Translational Sciences (NCATS))
FMDV antiviral – High Throughput Screening for Foot and Mouth Disease Virus Antivirals. FMDV antiviral cell-based qHTS. Potency, µM (highest dose often 57.9 µM), most hits filed as inhibitors. hit rate 1.2% among 410,000; calls by dose curve; tested in HEK293T cells; further: read-out not given here; nearly all actives have a fitted effect of over 45% in size
Lassa entry inh – qHTS for Inhibitors of binding or entry into cells for Lassa Virus | Lassa virus pseudotype entry inhibition, cell reporter | Potency, µM (series often up to 37.9 µM), most hits filed as inhibitors | hit rate 1.2% among 300,000 | AID 540256, 2011; calls by dose curve; tested in HEK293 cells; further: nearly all actives have a fitted effect of over 50% in size
HCV inh – qHTS Assay for Inhibitors of Hepatitis C Virus (HCV) | hit rate 3.4% among 340,000 | Potency, µM (doses to about 41.8 µM), most hits filed as inhibitors | Huh7.5.1 HCVcc-Cre infection, luciferase reporter, 44 h; active means well fitted inhibition curve with a large enough effect; inconclusive means small, poorly fitted or top-dose-only effect, or another doubt; inactive means no such curve, though single readings can be large or run the other way
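HCVcc-Cre virus at an moi near 0.5 was added right after compound to cells cultured 4 h from seeding (1,000 cells/well). Luciferase activity was determined 44 h later, 15 min after substrate addition at RT.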
HCMV inh – qHTS Assay for inhibitors of the human cytomegalovirus (HCMV). HFF cells, HCMV-luciferase reporter, 72 h; active compounds read low. AID 1259415, 2018. hit rate 4.5% among 410,000. activity change, negative = inhibition, % at 57.5 µM; in the data active means activity change below about -60%; inconclusive means no clear call, values can overlap the other calls; inactive means above about -39%
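Screen run at 2 compound doses on HFFs infected with reporter HCMV, MOI 1 PFU/cell. Luciferase activity from cell lysates at 72 h post infection gave inhibition relative to buffer-only and Salinomycin wells.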
Marburg entry inh – qHTS for inhibitors of binding or entry into cells for Marburg Virus; AID 540276, 2011; Marburg virus pseudotyped entry inhibition, cell reporter; hit rate 1.8% among 300,000; Potency, µM (doses to about 37.8 µM), actives largely listed as inhibitors; calls by dose curve; tested in HEK293 cells
Each line names hits and unclear results; the compound was inactive in the other large screens. Most compounds without a hit are left out; they make up all but 7.9% or so of the library.

CCOc1ccc2nc(NC(=O)c3ccc(C)o3)sc2c1	Lassa entry inh 8.91µM, HCV inh inconclusive, Marburg entry inh inconclusive
Nc1nc(-c2ccc(F)cc2)cc(C(F)(F)F)n1	Lassa entry inh inconclusive, HCV inh inconclusive
O=C(NCC(c1ccco1)S(=O)(=O)c1ccc(Cl)cc1)c1ccccc1F (stereo not drawn)	none (no result: HCV inh, Marburg entry inh)
CC(NC(=O)c1ccco1)c1nnc2n1CCN(Cc1ccc(N(C)C)cc1)CC2 (stereo not drawn)	none (no result: Lassa entry inh, HCV inh, HCMV inh, Marburg entry inh)
COc1cc(C2c3cc4c(cc3OC(NCc3ccccc3)C2C)OCO4)cc(OC)c1OC (stereo not drawn)	Lassa entry inh inconclusive, HCMV inh -80
CCC(=O)NC(=S)Nc1ccc(S(=O)(=O)NC(C)C)cc1	HCMV inh -109.9
CC1Sc2ccc(S(=O)(=O)N3CCC(C(=O)N(C)Cc4ccccc4)CC3)cc2NC1=O (stereo not drawn)	HCV inh inconclusive, HCMV inh -64.0, Marburg entry inh inconclusive
CCCCCCCCCCCCCCCC[N+](C)(C)CCN(Cc1ccc(OC)cc1)c1ncccn1	FMDV antiviral 28µM, HCV inh 2.8µM (no result: Lassa entry inh, HCMV inh, Marburg entry inh)
CC(C)c1ccc(CNc2ccc3c(c2)ncn3C)cc1	HCV inh inconclusive (no result: Lassa entry inh, Marburg entry inh)
CCCSc1ncc(Cl)c(C(=O)N2CCN(c3ccc(OC)cc3)CC2)n1	none (no result: HCV inh)
Cc1cccc(N2C(=O)N(Cc3cccc(C#N)c3)c3ccccc3S2(=O)=O)c1	none (no result: HCV inh, Marburg entry inh)
Cc1c(C(=O)Nc2nnc(C(F)(F)F)s2)oc2ccccc12	HCMV inh -85 (no result: HCV inh)
COC(=O)c1ccc(Cn2c(=O)cc(C)c3c(C)nn(C)c32)cc1	FMDV antiviral inconclusive (no result: HCV inh, Marburg entry inh)
COc1ccc(NC(=S)Nc2cccc3cnccc23)cc1	HCMV inh inconclusive
COc1ccc(CNC(=O)c2sc(=O)n(Cc3ccc(-c4ccccc4)cc3)c2C)cc1OC	FMDV antiviral 16µM, HCMV inh inconclusive (no result: Lassa entry inh, HCV inh, Marburg entry inh)
Cc1ccc2c(c1)nnn2C1CCN(S(=O)(=O)c2ccc(C(=O)N(C)C)cc2)CC1	FMDV antiviral inconclusive, HCV inh inconclusive
CCc1ccccc1Nc1nc2ccccc2n2cnnc12	none (no result: HCV inh)
Cc1ccc(S(=O)(=O)N2CCOCC2)cc1C(=O)N1c2ccccc2Sc2ccccc21	HCV inh 10µM, Marburg entry inh inconclusive
Cc1ccc(OCCCCn2cnc3ccccc32)c(C)c1	Lassa entry inh inconclusive, HCV inh inconclusive, HCMV inh -98.4, Marburg entry inh inconclusive
Cc1cc(C)cc(NC(=O)CN2C(=O)c3ccccc3Sc3ccc(C(=O)N4CCCC4)cc32)c1	none (no result: HCV inh, Marburg entry inh)
COc1ccc(NC(=O)[C@H](C)NC(=O)[C@@H]2Cc3ccccc3CN2C(=O)OC(C)(C)C)cc1	HCMV inh active (no result: Lassa entry inh, Marburg entry inh)
Cc1ccccc1Cn1c(=O)n(CC2CCC(C(=O)N3CCC(C)CC3)CC2)c(=O)c2sccc21 (stereo not drawn)	FMDV antiviral inconclusive, Lassa entry inh inconclusive, HCMV inh -75 (no result: HCV inh, Marburg entry inh)
COc1ccc(OC)c(S(=O)(=O)N2CCC(C(=O)Nc3ccc(C)c(C)c3)CC2)c1	FMDV antiviral 25.1µM, HCV inh inconclusive, Marburg entry inh inconclusive
COc1ccc(/C=N/NC(=O)c2cc(-c3ccccc3)nc3ccccc23)cc1O	Marburg entry inh 13µM
O=C(CSc1ccc2c(c1)OCCO2)Nc1ccc(Cl)cn1	Lassa entry inh inconclusive, HCMV inh -86.1
Cc1cccc(Oc2nc(-c3ccccn3)nc3ccccc23)c1	HCV inh inconclusive, HCMV inh -72.3, Marburg entry inh inconclusive
CCN(CC)C(=O)c1sc(NC(=O)C(C)Sc2nc(-c3ccccc3)cc(C(F)(F)F)n2)c(C(=O)OC)c1C (stereo not drawn)	HCMV inh inconclusive, Marburg entry inh inconclusive (no result: HCV inh)
C=C(C(=O)c1ccccc1)C(NC(C)(C)C)c1ccccc1 (stereo not drawn)	FMDV antiviral 10µM, Lassa entry inh inconclusive, HCV inh 3.55µM, HCMV inh -98.0, Marburg entry inh inconclusive
CCc1cccc(C)c1NC(=O)Cn1ccn(-c2ccc(F)cc2)c(=O)c1=O	none (no result: HCV inh, Marburg entry inh)
COc1cc(OC)c(NS(=O)(=O)c2c(C(=O)N3CCCCCC3)c(C)n(C)c2C)cc1Cl	none (no result: HCV inh, Marburg entry inh)
C=CCN(c1ccccc1)S(=O)(=O)c1cccc(C(=O)N2CCCC2)c1	none
CCc1nnc(NC(=O)CSC(=S)N2CCOCC2)s1	HCMV inh -98 (no result: Lassa entry inh, Marburg entry inh)
C[C@H]1[C@@H](NS(=O)(=O)c2ccc(-c3ccccc3)cc2)CC[C@@]23CCCN2C(=O)CCC[C@@H]13	none (no result: FMDV antiviral, Lassa entry inh, HCV inh, Marburg entry inh)
Cc1nsc2c1ccc1ccccc12	none
CCOC(=O)c1nc(NCc2ccccc2)c2ccccc2n1	none (no result: Lassa entry inh)
Cc1ccc(C)c(Nc2nnc(-n3nc(C)cc3C)c3ccccc23)c1	none (no result: HCV inh)
Cc1cc(C)c(-c2csc(Cc3nc(-c4cc5ccccc5oc4=O)cs3)n2)cc1C	FMDV antiviral inconclusive, HCV inh inconclusive, HCMV inh -65, Marburg entry inh inconclusive
O=C1CN(C(=O)COC(=O)c2ccccc2O)c2ccccc2N1	none
COc1cc(OC)cc(C(=O)N[C@H](C(=O)Nc2cc(C)cc(C)c2)C(C)C)c1	HCV inh inconclusive, HCMV inh -76
Cn1c(=O)[nH]c(=O)c2c1nc(Br)n2CCOc1ccccc1	FMDV antiviral 18µM
CCc1nnc(NC(=O)c2cccc(C(=O)Nc3nnc(CC)s3)n2)s1	FMDV antiviral inconclusive, Lassa entry inh inconclusive, HCV inh 1.12µM, HCMV inh -91.7, Marburg entry inh inconclusive
COc1cc2c(cc1Cl)/C(=C\CCN(C)C)c1ccccc1S2	Lassa entry inh inconclusive, HCV inh inconclusive, Marburg entry inh inconclusive
Cc1c(Cl)cccc1Nc1nc(NCCO)c2ccccc2n1	Lassa entry inh inconclusive, Marburg entry inh 7.94µM
Cc1n[nH]c(C)c1N1C(=O)c2cccc3cc(Br)cc(c23)C1=O	HCV inh 4.47µM
CC(C)Oc1cccc(C(=O)C2CCCN(Cc3cccn3-c3ccccn3)C2)c1 (stereo not drawn)	Lassa entry inh 11µM, HCMV inh -71, Marburg entry inh inconclusive
O=[N+]([O-])c1cnc2ccccc2c1	Marburg entry inh inconclusive
CC(C)CNc1ncnc2c1ncn2[C@H]1CN(Cc2cccc3ccccc23)C[C@@H](CO)O1	HCMV inh -69.6 (no result: Lassa entry inh, HCV inh, Marburg entry inh)
Cc1ccccc1OCCSc1nnc(-c2ccc([N+](=O)[O-])cc2)o1	none (no result: HCV inh)
CCOc1ccccc1C(=O)Nc1nnc(CC)s1	HCV inh 11.2µM (no result: Lassa entry inh, Marburg entry inh)
CCCC(=O)Nc1ccc(C(=O)/C=C/c2ccc(SC)cc2)cc1	Lassa entry inh inconclusive, HCV inh 11µM, Marburg entry inh inconclusive
